PubChem BioAssay (EPA / NIEHS)
The source made the active and inactive calls. Rule for the calls: active = hit-call score of the fitted dose curve at least 0.9, where 1 is the maximum; inactive = score below 0.9.

Experiments:
Conditions in all cases: mRNA level, 48 h; actives raise or lower the signal
[1] = read-out: solute carrier (SLC22A1), SLC22A1 (gene 6580); assay: LTEA_HepaRG_SLC22A1: Life Technologies and Expression Analysis (LTEA) Assay for solute carrier (SLC22A1) using HepaRG (AID 2283524);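 for AC50: differentiated human HepaRG liver cells in serum-free induction medium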
Procedure, shortened: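 qRT-PCR readout (TaqMan, Fluidigm arrays) of SLC22A1 transcript, normalized to three housekeeping genes; bidirectional curve fit relative to 0.5% DMSO vehicle. Differentiated human HepaRG cells, 48 h chemical exposure, top concentration 100 uM, half-log steps, eight points.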

[2] = read-out: Pyruvate Dehydrogenase Kinase 4 (PDK4), PDK4 (gene 5166); assay: LTEA_HepaRG_PDK4: Life Technologies and Expression Analysis (LTEA) Assay for Pyruvate Dehydrogenase Kinase 4 (PDK4) using HepaRG (AID 2283525)
Procedure, shortened: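 HepaRG (human liver line), 48 h chemical exposure, 8-pt half-log CRC top 100 uM, 0.5% DMSO vehicle, duplicates. Readout: TaqMan qRT-PCR of PDK4 mRNA, housekeeping-normalized; gain/loss fit relative to DMSO baseline.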

[3] = read-out: NAD(P)H dehydrogenase [quinone] 1 (NQO1), NQO1 (gene 1728); assay: LTEA_HepaRG_NQO1: Life Technologies and Expression Analysis (LTEA) Assay for NAD(P)H dehydrogenase [quinone] 1 (NQO1) using HepaRG (AID 2283526)
Procedure, shortened: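 qRT-PCR read-out (Fluidigm TaqMan), normalized to three housekeeping genes, after 48 h chemical exposure of HepaRG cells. Concentrations: eight points, top 100 uM, half-log steps, 0.5% DMSO vehicle. Gain or loss of signal fitted relative to DMSO.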

[4] = read-out: Nuclear factor erythroid 2-related factor 2 (Homo sapiens) (UniProt Q16236); assay: LTEA_HepaRG_NFE2L2: Life Technologies and Expression Analysis (LTEA) Assay for Nuclear factor erythroid 2-related factor 2 (NFE2L2) Transcription Factor using HepaRG (AID 2283527)
Procedure, shortened: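 HepaRG, 48 h dosing, 8-pt half-log series from 100 uM in 0.5% DMSO, duplicates. Read-out: NFE2L2 mRNA by qRT-PCR (ACTB/GAPDH/POLR2A normalization). Bidirectional curve fit vs DMSO baseline.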

[5] = read-out: succinate dehydrogenase complex iron sulfur subunit B (SDHB), SDHB (gene 6390); assay: LTEA_HepaRG_SDHB: Life Technologies and Expression Analysis (LTEA) Assay for succinate dehydrogenase complex iron sulfur subunit B (SDHB) using HepaRG (AID 2283528)
Procedure, shortened: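 SDHB transcript level read by TaqMan qRT-PCR, housekeeping-normalised (ACTB, GAPDH, POLR2A), after 48 h chemical treatment of plated HepaRG cells; eight concentrations top 100 uM, half-log steps, 0.5% DMSO, duplicates; fitted both directions against DMSO.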

[6] = read-out: Signal transducer and activator of transcription 3 (Homo sapiens) (UniProt P40763); assay: LTEA_HepaRG_STAT3: Life Technologies and Expression Analysis (LTEA) Assay for Signal transducer and activator of transcription (STAT3) using HepaRG (AID 2283529)
Procedure, shortened: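 HepaRG, 48 h exposure, 8-pt half-log series (top 100 uM), 0.5% DMSO vehicle, duplicates. Readout: STAT3 transcript by Fluidigm qRT-PCR, housekeeping-normalized; bidirectional fit vs DMSO baseline.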

[7] = read-out: solute carrier (SLCO1B1), SLCO1B1 (gene 10599); assay: LTEA_HepaRG_SLCO1B1: Life Technologies and Expression Analysis (LTEA) Assay for solute carrier (SLCO1B1) using HepaRG (AID 2283530)
Procedure, shortened: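 HepaRG, serum-free induction medium, 48 h dosing, 8-pt half-log from 100 uM, 0.5% DMSO vehicle, duplicates. Readout: SLCO1B1 mRNA, qRT-PCR, ACTB/GAPDH/POLR2A normalization; up or down fit vs DMSO.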

[8] = read-out: sulfotransferase 2A1 (SULT2A1), SULT2A1 (gene 6822); assay: LTEA_HepaRG_SULT2A1: Life Technologies and Expression Analysis (LTEA) Assay for sulfotransferase 2A1 (SULT2A1) using HepaRG (AID 2283531)
Procedure, shortened: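 Transcript levels of SULT2A1, quantified by qRT-PCR and normalized to three housekeeping genes, serve as the readout. Human HepaRG cultures receive test chemicals for 48 h at up to 100 uM in half-log steps, with 0.5% DMSO vehicle.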

[9] = read-out: Transforming Growth Factor (TGFA), TGFA (gene 7039); assay: LTEA_HepaRG_TGFA: Life Technologies and Expression Analysis (LTEA) Assay for Transforming Growth Factor (TGFA) using HepaRG (AID 2283532)
Procedure, shortened: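 qRT-PCR read-out of TGFA transcript, normalized to three housekeeping genes, fitted bidirectionally against 0.5% DMSO baseline. Human HepaRG cultures received chemicals for 48 h at eight half-log concentrations, top 100 uM.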

[10] = read-out: Transforming Growth Factor (TGFB1), TGFB1 (gene 7040); assay: LTEA_HepaRG_TGFB1: Life Technologies and Expression Analysis (LTEA) Assay for Transforming Growth Factor (TGFB1) Transporter using HepaRG (AID 2283533)
Procedure, shortened: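 HepaRG, 48 h post-plating, switched to serum-free induction medium; chemicals 100 uM top, half-log, 8 pts, 0.5% DMSO, dup; 48 h exposure; RNA → Fluidigm TaqMan qRT-PCR; norm ACTB/GAPDH/POLR2A; bidirectional fit vs DMSO.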

Measured: AC50

Chain of Signal transducer and activator of transcription 3 (Homo sapiens) (P40763 whole entry, looked up): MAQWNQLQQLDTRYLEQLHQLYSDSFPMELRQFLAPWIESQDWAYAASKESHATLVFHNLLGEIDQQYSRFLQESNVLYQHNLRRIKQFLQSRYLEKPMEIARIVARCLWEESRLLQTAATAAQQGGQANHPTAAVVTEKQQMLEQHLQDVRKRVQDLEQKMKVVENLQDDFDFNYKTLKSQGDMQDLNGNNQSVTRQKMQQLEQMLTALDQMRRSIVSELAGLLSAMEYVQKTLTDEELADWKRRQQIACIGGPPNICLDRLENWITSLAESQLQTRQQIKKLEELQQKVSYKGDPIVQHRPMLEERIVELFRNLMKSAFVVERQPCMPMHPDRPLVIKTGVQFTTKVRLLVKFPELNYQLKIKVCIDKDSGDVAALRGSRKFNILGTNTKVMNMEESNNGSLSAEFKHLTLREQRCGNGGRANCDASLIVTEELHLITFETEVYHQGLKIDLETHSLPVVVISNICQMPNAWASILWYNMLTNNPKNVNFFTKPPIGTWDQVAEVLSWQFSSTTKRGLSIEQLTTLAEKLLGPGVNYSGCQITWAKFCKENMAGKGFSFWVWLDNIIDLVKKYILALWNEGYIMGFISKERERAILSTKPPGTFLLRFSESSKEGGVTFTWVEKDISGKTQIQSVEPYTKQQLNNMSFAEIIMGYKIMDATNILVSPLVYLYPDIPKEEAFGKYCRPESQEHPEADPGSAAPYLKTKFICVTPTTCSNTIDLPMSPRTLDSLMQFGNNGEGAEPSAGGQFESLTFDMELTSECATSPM
Chain of Nuclear factor erythroid 2-related factor 2 (Homo sapiens) (Q16236 whole entry, looked up): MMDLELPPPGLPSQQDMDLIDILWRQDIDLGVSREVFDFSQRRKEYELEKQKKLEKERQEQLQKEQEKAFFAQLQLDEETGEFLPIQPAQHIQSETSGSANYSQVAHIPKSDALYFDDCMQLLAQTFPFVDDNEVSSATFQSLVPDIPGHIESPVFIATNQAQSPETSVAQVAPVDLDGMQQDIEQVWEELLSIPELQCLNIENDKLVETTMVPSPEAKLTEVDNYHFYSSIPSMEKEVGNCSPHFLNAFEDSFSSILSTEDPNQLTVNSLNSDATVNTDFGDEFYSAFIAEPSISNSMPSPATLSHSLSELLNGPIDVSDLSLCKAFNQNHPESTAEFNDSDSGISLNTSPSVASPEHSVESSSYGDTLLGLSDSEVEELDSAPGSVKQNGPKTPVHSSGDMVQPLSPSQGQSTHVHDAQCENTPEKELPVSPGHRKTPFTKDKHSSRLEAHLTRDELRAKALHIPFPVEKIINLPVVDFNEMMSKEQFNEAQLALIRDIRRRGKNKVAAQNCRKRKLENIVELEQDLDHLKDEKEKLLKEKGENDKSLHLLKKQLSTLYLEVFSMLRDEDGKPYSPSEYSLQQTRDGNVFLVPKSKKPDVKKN

C[C@@H](Oc1ccc(CNC(=O)c2cccnc2Oc2ccc3c(c2)OCO3)c(F)c1)C(=O)O
active: [2] 50 µM
inactive: all other assays above

CC(C)c1nnc2ccc(-c3ocnc3-c3cc(F)ccc3F)cn12
active: [1] 15.4 µM | [7] 50 µM | [8] 94 µM
not listed: [4]
inactive: all other assays above

CCOC(N)=O
inactive: all assays above

OC[C@H]1O[C@@H]2O[C@H]3[C@H](O)[C@@H](O)[C@@H](O[C@H]4[C@H](O)[C@@H](O)[C@@H](O[C@H]5[C@H](O)[C@@H](O)[C@@H](O[C@H]6[C@H](O)[C@@H](O)[C@@H](O[C@H]7[C@H](O)[C@@H](O)[C@@H](O[C@H]1[C@H](O)[C@H]2O)O[C@@H]7CO)O[C@@H]6CO)O[C@@H]5CO)O[C@@H]4CO)O[C@@H]3CO
inactive: all assays above

Cc1nc(-c2ccccn2)ncc1C(=O)Nn1cc(C)c2cc(F)ccc21
active: [1] 77.7 µM
inactive: all other assays above

NNC(=O)c1ccncc1
inactive: all assays above

CCc1cccc(CC)c1N
inactive: all assays above

CCCCOC(=O)c1ccccc1
inactive: all assays above

CCCOc1ccc(S(=O)(=O)N2CCN(CC)CC2)cc1-c1nc2c(CC)n(Cc3ccccn3)nc2c(=O)[nH]1
active: [2] 31.3 µM | [4] 25 µM | [7] 50 µM | [8] 18.1 µM | [10] 26.3 µM
inactive: all other assays above

O=C1CN(N=Cc2ccc([N+](=O)[O-])o2)C(=O)N1
active: [1] 32.7 µM | [2] 57.6 µM | [5] 16.1 µM
not listed: [4]
inactive: all other assays above

OCCOCCOCCO
inactive: all assays above

Cc1ccc(S(=O)(=O)NC(=O)NN2CCCCCC2)cc1
inactive: all assays above

CCCCCCCCCCCCCCO
inactive: all assays above

C[C@]12C=CC(=O)C=C1CC[C@H]1[C@@H]3C[C@@H](O)[C@](O)(C(=O)CO)[C@@]3(C)C[C@H](O)[C@@]12F
inactive: all assays above

c1ccc2cc3ccccc3cc2c1
inactive: all assays above

OC(CCl)CCl
inactive: all assays above

OCc1ccccc1
inactive: all assays above

CCCC(CCC)C(=O)O
inactive: all assays above

OCC(CO)(CO)CO
not listed: [5]
inactive: all other assays above

O=C(NO)C1(NS(=O)(=O)c2ccc(Oc3ccc(F)cc3)cc2)CCOCC1
active: [1] 80.7 µM | [2] 80 µM
inactive: all other assays above

NC(N)=O
inactive: all assays above

CCCCCCCCN(C)C
inactive: all assays above

NC(=O)N(O)[C@@H]1COc2cc(OCc3ccccc3)ccc21
inactive: all assays above

OCCNCCO
active: [1] 50 µM | [2] 50 µM | [8] 21.9 µM
inactive: all other assays above

CCN(CC)C(=S)SSC(=S)N(CC)CC
not listed: [8]
inactive: all other assays above

NC(=O)NN=Cc1ccc([N+](=O)[O-])o1
active: [3] 11.4 µM | [9] 0.196 µM
inactive: all other assays above

CCOc1ccc2[nH]cc(C(=O)NCc3ccccc3)c(=O)c2n1
inactive: all assays above

Nc1ccn([C@@H]2O[C@H](CO)[C@@H](O)[C@@H]2O)c(=O)n1
inactive: all assays above

c1ccc2c(c1)-c1cccc3c1c-2cc1ccccc13
inactive: [3] | [4] | [10]
active: [1] 18.8 µM | [2] 8.2 µM | [5] 11.4 µM | [6] 6.57 µM | [7] 13.7 µM | [8] 16.8 µM | [9] 7.13 µM

CC(C)C(=O)Nc1ccc([N+](=O)[O-])c(C(F)(F)F)c1
inactive: [5] | [6] | [10]
active: [1] 45.4 µM | [2] 9.61 µM | [3] 50 µM | [4] 50 µM | [7] 63.6 µM | [8] 79.6 µM | [9] 82.3 µM

CCCCCOC(C)=O
inactive: all assays above

c1ccc(C(O[C@@H]2CCCN(CCc3ccc4c(c3)OCO4)C2)c2ccccc2)cc1
inactive: [5] | [6]
active: [1] 79.2 µM | [2] 73.5 µM | [3] 78.9 µM | [4] 67.8 µM | [7] 86.5 µM | [8] 79.3 µM | [9] 77.1 µM | [10] 9.92 µM

CCCCCCCC1CCC(=O)O1 (centres undefined)
not listed: [4]
inactive: all other assays above

COS(C)(=O)=O
inactive: all assays above

Cn1c(=O)c2[nH]cnc2n(C)c1=O
not listed: [7]
inactive: all other assays above
